Molecules are shown by their SMILES.

The values below come from PubChem BioAssay (NCATS).

The experiment can be described thus: Cell Proliferation Assay against the TMD8 Cell Line (AID 651645).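 Also: cells exposed to compound for 48 h before reading.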 The following applies: TMD8 DLBCL cell line proliferation/viability; at 46.1 µM (top of the series) unless noted. An excerpt:
One class of targeted therapeutics showing early clinical success in killing of ABC DLBCL lines are small molecule inhibitors of the Bruton tyrosine kinase (BTK) 11.
Prior to any combination assays, using an NCATS developed oncology compound library called the Mechanism of Interrogation Plate (MIPE), two well studied ABC DLBCL lines (TMD8 and HBL1) were screened using a cell viability assay (CellTiterGlo) and a 12-point titration series for each single agent. These initial experiments offered insight into the concentration range that offered the best coverage of activity and non-activity to assure relevant data is generated. In addition to the viability signature associated with this library, we examined the apoptotic response of each agent versus the TMD8 line as judged by caspase 3/7 activation. Activity was assayed at both 8 and 16 hour time-points to gain an appreciation of which agents induced an apoptotic response in a reasonable timeframe from a therapeutic exposure perspective. MIPE was also assayed for single agent viability in a human mesenchymal stem cell (hMSC) line as a surrogate of each library member's potential therapeutic index.
A total of 500 log growing TMD8 cells are seeded per well in 5 uL of a RPMI with glutamine (or Glutamax), without phenol red plus 5% FBS and 1X Pen/Strep into 1536 -solid white high base tissue culture treated Greiner One Bio Plates (789173-F) using a multidrop combi dispenser and a small sterile cassette. Compounds and controls totaling 23nL per well (negative control DMSO and positive control 9.2 uM Bortezomib-final) are immediately added to the plates using a 1536 head pin tool from Kalypsys. The plates are then covered with stainless steel gasket lids from Kalypsys and incubated for 48 hours at 37C under 95% relative humidity with 5% CO2. After 48 hours, the plates are removed and allowed to reach room temperature before 3 uL of Cell Titer Glo reagent (Promega) is added using an Aurora Flying Reagent Dispenser Bioraptor. The plates are then spun at 1000 rpms to remove bubbles and incubated for 15 minutes at room temperature before read on a ViewLux using a luminescent filter with a 10 second exposure. The relative luciferase units are used to calculated percent activity using DMSO as 100% and Bortezomib as 0%.
With `Cc1c(C(=O)Nc2cccc(C(F)(F)F)c2)cc(-c2ccccc2)n1CCCN1CCOCC1`, the viability (% of control) worked out at 3.39%.

Turning to `C=CCON=C(C[C@H]1O[C@@H]2O[C@]3(C)CC[C@@H]4[C@H](C)CC[C@@H]([C@H]1C)[C@@]24OO3)[C@H]1O[C@@H]2O[C@]3(C)CC[C@H]4[C@H](C)CC[C@@H]([C@@H]1C)[C@@]24OO3`, the viability (% of control) was determined as 10.2%.

In the case of `O=C(Oc1ccc([N+](=O)[O-])cc1)N1CCC(C(O)(c2ccc3c(c2)OCO3)c2ccc3c(c2)OCO3)CC1`, the viability (% of control) was 68.8%.

Consider `Nc1nc(-c2nn(Cc3ccccc3F)c3ncccc23)nc(N)c1N1CCOCC1`, for which the viability (% of control) worked out at 91.5%.

For the compound `CC(C)[C@]12O[C@H]1[C@@H]1O[C@]13[C@]1(O[C@H]1C[C@H]1C4=C(CC[C@@]13C)C(=O)OC4)[C@@H]2O`, the viability (% of control) amounted to 3.13%.

For the compound `CCCCN1CCC(CNC(=O)c2c3n(c4ccccc24)CCCO3)CC1`, the viability (% of control) was 119%.

`CC1CC(C)C(=O)C(C(O)CC2CC(=O)NC(=O)C2)C1` (stereo unspecified): the viability (% of control) was 1.51% [at 92.2 µM].

For `Cc1nc(-c2ccc(-c3ccc(C(=O)N4CCc5cc6c(cc54)C4(CCN(C)CC4)CO6)cc3)c(C)c2)no1`, the viability (% of control) worked out at 2.26%.

Regarding `CC(=O)Nc1ccc(OC[C@](C)(O)C(=O)Nc2ccc([N+](=O)[O-])c(C(F)(F)F)c2)cc1`, the viability (% of control) is 86.6%.

In the case of `COc1ccc2c(c[n+](C)c3c4cc5c(cc4ccc23)OCO5)c1OC`, the viability (% of control) turned out to be 3.33%.

Regarding `Cc1ccccc1-n1c(Cn2cnc3c(N)ncnc32)nc2cccc(C)c2c1=O`, the viability (% of control) came out at 15.8%.
